{
  "source": "PubChem BioAssay (NCATS)",
  "note": "Records with an inconclusive call do not appear. Values without a mark were called inactive. Calls follow the shape of the dose curve; as a rule, active = well fitted inhibition curve with a large enough effect; inconclusive = small, poorly fitted or top-dose-only effect; inactive = no such curve, though single readings can be large or run the other way. % is scaled to controls: 0 for no effect and ±100 for the full control effect.",
  "data": [
    {"experiment": "Primary qHTS for small molecule stabilizers of the endoplasmic reticulum resident proteome: Secreted ER Calcium Modulated Protein (SERCaMP) assay (AID 1508630)", "conditions": "SH-SY5Y GLuc-SERCaMP (Gaussia luciferase released on ER calcium loss) secretion, thapsigargin, luminescence; series mostly up to 38.4 µM; activity change, negative = inhibition: at the top concentration", "outline": "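GLuc-SERCaMP-expressing SH-SY5Y cells, pretreated 16 h with compound, are challenged with thapsigargin to empty ER calcium stores; after 4 h, coelenterazine is added directly to the medium and luminescence is imaged.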", "values": [
      {"smiles": "C=Cc1c(C)c2cc3nc(cc4[nH]c(cc5nc(cc1[nH]2)C(C)=C5CCC(=O)O)c(CCC(=O)OC)c4C)[C@@]1(C)C3=CC=C(C(=O)OC)[C@H]1C(=O)OC", "activity change, negative = inhibition": "307%"},
      {"smiles": "Cc1onc(-c2ccccc2)c1C(=O)N[C@@H]1C(=O)N2[C@@H](C(=O)O)C(C)(C)S[C@@H]12", "activity change, negative = inhibition": "75%"},
      {"smiles": "Cn1cc(C[C@@H](N)C(=O)O)c2ccccc21", "activity change, negative = inhibition": "-31.9% [at 21.6 µM]"},
      {"smiles": "CCNC(=O)Nc1ccc(-c2nc3c(c(N4CCOC[C@H]4C)n2)CCN(C2COC2)C3)cc1", "activity change, negative = inhibition": "140%"}
    ]}
  ]
}
